This passage reports inhibition results from ChEMBL document CHEMBL1961873, “Compounds: GSK PKIS; Assays: Nanosyn kinase panel” (2012).

Test [1] concerns the target Calcium/calmodulin-dependent protein kinase type II subunit alpha (Homo sapiens) (UniProt Q9UQM7). The conditions noted are these: at 1 µM.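 Further: reported value is a mean percent inhibition of CAMK2A.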
For test [2], the target named is Calcium/calmodulin-dependent protein kinase type II subunit delta (Homo sapiens) (UniProt Q13557). To be noted: at 0.1 µM.
Chain of Calcium/calmodulin-dependent protein kinase type II subunit delta (Homo sapiens) (Q13557 whole entry): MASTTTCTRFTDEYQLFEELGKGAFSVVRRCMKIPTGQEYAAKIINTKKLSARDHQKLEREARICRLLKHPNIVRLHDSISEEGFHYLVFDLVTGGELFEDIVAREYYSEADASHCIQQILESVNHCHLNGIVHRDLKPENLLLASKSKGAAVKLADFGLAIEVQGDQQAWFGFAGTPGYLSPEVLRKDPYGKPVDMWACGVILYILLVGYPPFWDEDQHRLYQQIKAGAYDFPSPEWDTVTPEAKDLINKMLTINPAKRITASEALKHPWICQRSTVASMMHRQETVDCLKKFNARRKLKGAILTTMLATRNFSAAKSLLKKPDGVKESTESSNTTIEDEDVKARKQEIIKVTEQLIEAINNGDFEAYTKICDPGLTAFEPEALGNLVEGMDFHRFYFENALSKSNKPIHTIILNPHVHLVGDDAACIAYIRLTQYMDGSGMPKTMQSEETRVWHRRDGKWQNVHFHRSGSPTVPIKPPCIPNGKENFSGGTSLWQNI
The target is the same in test [3]. To be noted: at 1 µM.
The target in test [4] is T1, Calcium/calmodulin-dependent protein kinase type IV (Homo sapiens) (UniProt Q16566).
T1 sequence (whole entry): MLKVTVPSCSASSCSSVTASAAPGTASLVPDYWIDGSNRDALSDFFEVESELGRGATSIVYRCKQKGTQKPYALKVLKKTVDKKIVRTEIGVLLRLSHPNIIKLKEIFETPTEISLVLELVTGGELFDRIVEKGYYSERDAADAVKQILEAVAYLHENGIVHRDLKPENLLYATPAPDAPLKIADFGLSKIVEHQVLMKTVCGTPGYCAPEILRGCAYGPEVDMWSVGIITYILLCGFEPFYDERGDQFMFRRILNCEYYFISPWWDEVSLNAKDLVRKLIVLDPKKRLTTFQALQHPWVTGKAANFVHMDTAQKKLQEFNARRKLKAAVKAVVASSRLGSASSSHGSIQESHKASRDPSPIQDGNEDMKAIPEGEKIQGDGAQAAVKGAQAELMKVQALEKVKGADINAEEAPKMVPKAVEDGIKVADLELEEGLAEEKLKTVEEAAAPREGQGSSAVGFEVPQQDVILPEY
To be noted: at 0.1 µM.

The target of test [5] is T1, Calcium/calmodulin-dependent protein kinase type IV (Homo sapiens). The conditions noted are these: at 1 µM.
The target in test [6] is T2, Serine/threonine-protein kinase Chk1 (Homo sapiens) (UniProt O14757).
T2 sequence (whole entry): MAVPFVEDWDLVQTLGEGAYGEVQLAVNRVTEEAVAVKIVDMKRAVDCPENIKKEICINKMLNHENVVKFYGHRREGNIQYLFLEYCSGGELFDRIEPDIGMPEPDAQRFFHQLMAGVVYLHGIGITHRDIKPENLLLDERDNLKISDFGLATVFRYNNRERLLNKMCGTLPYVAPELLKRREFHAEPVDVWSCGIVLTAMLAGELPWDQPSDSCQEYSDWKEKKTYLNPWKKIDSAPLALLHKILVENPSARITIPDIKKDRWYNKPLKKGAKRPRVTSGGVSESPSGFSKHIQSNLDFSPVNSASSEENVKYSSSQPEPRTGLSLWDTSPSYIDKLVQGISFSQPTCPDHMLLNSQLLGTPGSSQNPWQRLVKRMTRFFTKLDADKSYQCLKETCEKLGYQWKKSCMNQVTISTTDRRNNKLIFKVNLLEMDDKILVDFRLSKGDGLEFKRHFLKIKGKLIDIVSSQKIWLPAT
The conditions noted are these: at 0.1 µM.

Test [7] concerns the target T2, Serine/threonine-protein kinase Chk1 (Homo sapiens). To be noted: at 1 µM.
The target in test [8] is Serine/threonine-protein kinase Chk2 (Homo sapiens) (UniProt O96017). To be noted: at 0.1 µM.
Chain of Serine/threonine-protein kinase Chk2 (Homo sapiens) (O96017 whole entry): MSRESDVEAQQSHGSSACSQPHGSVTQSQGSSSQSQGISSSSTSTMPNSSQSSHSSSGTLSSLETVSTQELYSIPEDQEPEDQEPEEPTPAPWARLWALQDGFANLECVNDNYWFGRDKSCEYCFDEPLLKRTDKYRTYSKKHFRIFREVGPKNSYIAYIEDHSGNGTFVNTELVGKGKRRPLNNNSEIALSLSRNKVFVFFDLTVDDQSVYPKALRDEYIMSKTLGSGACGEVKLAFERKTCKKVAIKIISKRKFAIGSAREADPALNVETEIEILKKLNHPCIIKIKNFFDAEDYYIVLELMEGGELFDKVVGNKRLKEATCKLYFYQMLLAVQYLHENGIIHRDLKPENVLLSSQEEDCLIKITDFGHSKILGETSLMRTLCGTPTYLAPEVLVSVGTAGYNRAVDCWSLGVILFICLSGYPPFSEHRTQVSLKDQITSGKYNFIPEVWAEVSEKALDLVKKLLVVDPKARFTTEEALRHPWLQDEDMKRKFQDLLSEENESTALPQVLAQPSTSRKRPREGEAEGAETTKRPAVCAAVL
Test [9] has the same target. To be noted: at 1 µM.
In test [10] the target is Death-associated protein kinase 1 (Homo sapiens) (UniProt P53355). The conditions noted are these: at 0.1 µM.
Test [11] has the same target. The conditions noted are these: at 1 µM.
Test [12] deals with T3, Serine/threonine-protein kinase DCLK2 (Homo sapiens) (UniProt Q8N568).
T3 sequence (whole entry): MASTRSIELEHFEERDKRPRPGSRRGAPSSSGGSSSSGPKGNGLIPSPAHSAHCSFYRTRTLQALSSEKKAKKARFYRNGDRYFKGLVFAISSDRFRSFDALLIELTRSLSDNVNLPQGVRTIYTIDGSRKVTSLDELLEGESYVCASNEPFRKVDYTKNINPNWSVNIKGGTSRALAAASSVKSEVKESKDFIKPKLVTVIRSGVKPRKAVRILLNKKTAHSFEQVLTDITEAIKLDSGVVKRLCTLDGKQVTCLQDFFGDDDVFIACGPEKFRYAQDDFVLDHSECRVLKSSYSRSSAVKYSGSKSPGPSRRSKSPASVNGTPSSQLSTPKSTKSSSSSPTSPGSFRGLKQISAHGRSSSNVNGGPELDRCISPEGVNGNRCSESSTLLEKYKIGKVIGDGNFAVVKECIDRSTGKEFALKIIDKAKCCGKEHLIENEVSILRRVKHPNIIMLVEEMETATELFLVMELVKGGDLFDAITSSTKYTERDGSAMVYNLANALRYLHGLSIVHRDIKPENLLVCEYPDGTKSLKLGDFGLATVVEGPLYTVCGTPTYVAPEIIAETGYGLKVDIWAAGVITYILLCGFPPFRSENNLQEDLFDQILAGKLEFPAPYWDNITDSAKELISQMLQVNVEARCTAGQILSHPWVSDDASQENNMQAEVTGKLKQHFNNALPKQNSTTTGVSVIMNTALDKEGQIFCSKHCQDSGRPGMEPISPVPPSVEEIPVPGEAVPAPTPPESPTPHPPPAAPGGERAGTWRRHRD
The conditions noted are these: at 0.1 µM.

The target in test [13] is T3, Serine/threonine-protein kinase DCLK2 (Homo sapiens). The conditions noted are these: at 1 µM.
Test [14] concerns the target MAP kinase-activated protein kinase 2 (Homo sapiens) (UniProt P49137). The conditions noted are these: at 0.1 µM.
For test [15] the target is unchanged. To be noted: at 1 µM.
Test [16] concerns the target MAP kinase-activated protein kinase 3 (Homo sapiens) (UniProt Q16644). The conditions noted are these: at 0.1 µM.
Test [17] has the same target. To be noted: at 1 µM.
In test [18] the target is Serine/threonine-protein kinase MARK1 (Homo sapiens) (UniProt Q9P0L2). To be noted: at 0.1 µM.
Chain of Serine/threonine-protein kinase MARK1 (Homo sapiens) (Q9P0L2 whole entry, looked up): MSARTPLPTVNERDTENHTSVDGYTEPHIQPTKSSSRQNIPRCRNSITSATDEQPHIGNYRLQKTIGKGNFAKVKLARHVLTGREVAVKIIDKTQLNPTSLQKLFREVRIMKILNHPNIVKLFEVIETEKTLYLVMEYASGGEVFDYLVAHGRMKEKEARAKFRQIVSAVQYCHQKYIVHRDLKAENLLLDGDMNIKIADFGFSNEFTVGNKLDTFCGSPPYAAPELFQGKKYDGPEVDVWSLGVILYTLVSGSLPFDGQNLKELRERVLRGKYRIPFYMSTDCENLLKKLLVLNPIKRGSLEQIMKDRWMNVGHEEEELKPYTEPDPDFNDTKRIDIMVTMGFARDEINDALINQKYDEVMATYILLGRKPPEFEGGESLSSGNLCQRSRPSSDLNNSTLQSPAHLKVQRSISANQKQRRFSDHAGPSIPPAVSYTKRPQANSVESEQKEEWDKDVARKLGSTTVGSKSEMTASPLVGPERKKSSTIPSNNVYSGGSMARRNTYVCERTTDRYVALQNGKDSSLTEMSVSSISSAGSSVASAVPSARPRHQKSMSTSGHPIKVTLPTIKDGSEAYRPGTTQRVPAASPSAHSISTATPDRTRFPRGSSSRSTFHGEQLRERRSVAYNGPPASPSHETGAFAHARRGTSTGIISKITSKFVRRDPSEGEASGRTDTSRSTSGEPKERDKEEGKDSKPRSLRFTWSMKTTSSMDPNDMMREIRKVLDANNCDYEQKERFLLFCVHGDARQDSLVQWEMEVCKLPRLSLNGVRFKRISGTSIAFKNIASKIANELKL
Test [19] shares this target. The conditions noted are these: at 1 µM.
Test [20] has as its target MAP/microtubule affinity-regulating kinase 3 (Homo sapiens) (UniProt P27448). The conditions noted are these: at 0.1 µM.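 Further: mean percent inhibition of MARK3 kinase activity, measured within the GSK PKIS screening panel.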

Chain of MAP/microtubule affinity-regulating kinase 3 (Homo sapiens) (P27448 whole entry, looked up): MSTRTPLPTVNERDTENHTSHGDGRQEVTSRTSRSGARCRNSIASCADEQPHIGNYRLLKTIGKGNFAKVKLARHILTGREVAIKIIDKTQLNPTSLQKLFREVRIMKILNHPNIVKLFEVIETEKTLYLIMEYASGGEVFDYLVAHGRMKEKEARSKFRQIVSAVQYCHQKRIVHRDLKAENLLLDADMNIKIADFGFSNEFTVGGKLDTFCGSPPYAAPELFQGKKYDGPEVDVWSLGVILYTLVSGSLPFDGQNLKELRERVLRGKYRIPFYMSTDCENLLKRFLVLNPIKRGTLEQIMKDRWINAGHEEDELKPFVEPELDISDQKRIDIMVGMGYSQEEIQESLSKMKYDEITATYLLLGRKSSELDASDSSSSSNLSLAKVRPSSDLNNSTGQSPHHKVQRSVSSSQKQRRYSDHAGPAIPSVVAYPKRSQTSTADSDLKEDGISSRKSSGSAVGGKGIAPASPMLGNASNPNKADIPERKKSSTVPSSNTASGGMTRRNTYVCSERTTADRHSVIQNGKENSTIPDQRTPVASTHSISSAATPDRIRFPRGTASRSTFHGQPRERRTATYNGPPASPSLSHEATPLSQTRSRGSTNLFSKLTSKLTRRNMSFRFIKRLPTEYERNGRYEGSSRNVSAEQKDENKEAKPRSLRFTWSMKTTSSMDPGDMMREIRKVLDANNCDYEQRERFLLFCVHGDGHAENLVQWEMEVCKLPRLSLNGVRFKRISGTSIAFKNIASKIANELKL
Chain of MAP kinase-activated protein kinase 2 (Homo sapiens) (P49137 whole entry, looked up): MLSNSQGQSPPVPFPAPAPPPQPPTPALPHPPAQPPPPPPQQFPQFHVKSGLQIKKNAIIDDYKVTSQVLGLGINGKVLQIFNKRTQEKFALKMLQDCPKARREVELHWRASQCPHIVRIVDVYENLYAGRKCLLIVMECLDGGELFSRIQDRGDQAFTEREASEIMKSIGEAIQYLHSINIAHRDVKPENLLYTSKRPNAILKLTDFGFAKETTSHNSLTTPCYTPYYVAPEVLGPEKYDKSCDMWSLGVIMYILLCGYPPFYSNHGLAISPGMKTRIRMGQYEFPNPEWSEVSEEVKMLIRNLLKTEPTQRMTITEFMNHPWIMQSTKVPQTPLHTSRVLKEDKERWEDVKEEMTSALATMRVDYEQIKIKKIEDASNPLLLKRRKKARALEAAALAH
Chain of MAP kinase-activated protein kinase 3 (Homo sapiens) (Q16644 whole entry, looked up): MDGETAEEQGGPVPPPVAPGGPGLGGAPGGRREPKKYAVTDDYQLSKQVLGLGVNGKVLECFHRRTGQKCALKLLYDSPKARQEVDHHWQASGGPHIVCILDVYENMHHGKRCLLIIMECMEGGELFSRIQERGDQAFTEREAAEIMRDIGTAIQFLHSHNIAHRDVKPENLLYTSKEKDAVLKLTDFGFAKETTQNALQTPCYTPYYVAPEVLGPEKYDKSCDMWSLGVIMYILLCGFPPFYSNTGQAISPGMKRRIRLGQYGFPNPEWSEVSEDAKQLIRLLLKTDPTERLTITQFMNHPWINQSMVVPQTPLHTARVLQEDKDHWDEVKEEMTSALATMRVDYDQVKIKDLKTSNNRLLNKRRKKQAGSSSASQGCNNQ
Chain of Calcium/calmodulin-dependent protein kinase type II subunit alpha (Homo sapiens) (Q9UQM7 whole entry): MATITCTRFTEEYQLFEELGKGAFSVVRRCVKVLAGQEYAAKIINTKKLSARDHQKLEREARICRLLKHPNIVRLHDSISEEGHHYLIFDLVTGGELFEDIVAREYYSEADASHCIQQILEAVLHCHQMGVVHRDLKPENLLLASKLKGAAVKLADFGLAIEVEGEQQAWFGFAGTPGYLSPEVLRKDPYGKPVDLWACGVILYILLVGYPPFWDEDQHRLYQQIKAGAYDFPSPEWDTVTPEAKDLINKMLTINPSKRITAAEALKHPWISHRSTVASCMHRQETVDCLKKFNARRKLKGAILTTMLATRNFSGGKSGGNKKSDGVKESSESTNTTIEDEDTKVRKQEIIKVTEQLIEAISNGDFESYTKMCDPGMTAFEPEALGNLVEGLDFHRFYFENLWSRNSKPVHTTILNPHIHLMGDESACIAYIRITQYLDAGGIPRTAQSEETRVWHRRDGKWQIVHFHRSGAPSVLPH

Take `Cc1ccc2c(-c3ccnc(Nc4cccc(C(F)(F)F)c4)n3)c(-c3ccccc3)nn2n1`: the inhibition (in general, the drop in the measured response relative to a control, in per cent) in [1] was 1.98%; in [2] it was 2.93%; in test [3] it was 5.15%; in [4], 1.16%; in test [5], 3.52%; in test [6] it was -6.21%. The inhibition in test [7] is -9.83%; in [8], -3.6%; in test [9] it was -3.73%; in [10], -4.51%; in test [11], -5.56%; in test [12] it was 0.64%. The inhibition in [13] is 2.53%; in test [14], -1.16%; in test [15], -0.78%; in [16] it was 15.6%; in test [17], 27.2%; in test [18], 1.58%. Further, the inhibition is 4.76% in test [19] and -0.41% in [20].

As for `NS(=O)(=O)c1ccc(N/N=C2\C(=O)Nc3ccc(Cl)cc32)cc1`, the inhibition in test [1] is 4.05%; in test [2], 2.98%; in test [3], 4.81%; in test [4], -0.73%; in test [5], -3.41%; in test [6], -3.35%. The inhibition in test [7] is -2.04%; in test [8], -2.37%; in test [9], 0.53%; in test [10], -4%; in test [11], -3.71%; in test [12], 0.73%. Further, the inhibition in test [13] is 1%; in test [14], -0.88%; in [15], -0.73%; in [16], -2.03%; in [17], -2.76%; in test [18], 3.26%. The figures for the inhibition in test [19] and in test [20] were 11.4% and 4.4%, respectively.

For `COc1cccc(-n2ncc3c(N/N=C/c4ccc(S(C)(=O)=O)cc4)ncnc32)c1`, the inhibition came out at 1.01% in [1]; 1.8% in [2]; 4.11% in [3]; 2.57% in test [4]; 0.23% in test [5]; 0.1% in test [6]. Further, the inhibition in test [7] was -1.03%; in [8], -0.14%; in test [9], 0.05%; in [10] it was -1.65%; in test [11], -2.35%; in [12], -3.49%. Further, the inhibition in test [13] is -3.25%; in test [14] it was -0.57%; in test [15], -0.87%; in [16], -0.21%; in test [17] it was -1.31%; in test [18], 0.85%. Moreover, the values for the inhibition in [19] and in [20] were 4.83% and 0.34%, respectively.

With `CN(c1ccc(NC(=O)Nc2ccc(OC(F)(F)F)cc2)cc1)c1ccnc(Nc2cccc(S(N)(=O)=O)c2)n1`, the inhibition was -1.5% in [1]; 1.07% in [2]; 0.14% in [3]; -0.96% in [4]; 0.59% in test [5]; 1.72% in test [6]. The inhibition in test [7] was -0.01%; in test [8] it was 5.43%; in [9] it was 25.9%; in test [10] it was 3.79%; in test [11], 2.02%; in test [12], -2.05%. For the same compound, the inhibition in test [13] was 0.7%; in test [14] it was 0.67%; in [15], -0.37%; in [16], 2.5%; in [17], 7.62%; in [18], 0.28%. Further, the inhibition in [19] worked out at 2.36%; in test [20] it was 1.62%.

On to `COC(=O)c1cncc(/C=C/c2c(C)cc(O)cc2C)c1`, for which the inhibition in test [1] was 3.06%; in test [2] it was 1.37%; in test [3] it was 3%; in test [4] it was -2.74%; in test [5] it was -4.13%; in test [6] it was 3.13%. Moreover, the inhibition turned out to be 3.49% in test [7]; 2.38% in test [8]; 4.27% in [9]; 4.88% in test [10]; 5.55% in [11]; 1.84% in [12]. The inhibition in test [13] stood at 1.18%; in [14], 1.83%; in test [15] it was 2.28%; in test [16], 2.97%; in [17], 3.34%; in [18] it was 2.55%. The values for the inhibition in test [19] and in test [20] were 2.79% and 2.68%, respectively.

For the compound `COc1ccc(-c2nn3ncccc3c2-c2ccnc(Nc3cccc(C(F)(F)F)c3)n2)cc1`, the inhibition was -0.66% in test [1]; 1.66% in test [2]; 0.95% in test [3]; 1.07% in test [4]; -0.19% in test [5]; 1.85% in test [6]. Besides, the inhibition in test [7] was -3.09%; in [8], 2.01%; in test [9] it was 1.61%; in test [10] it was 4.24%; in [11] it was 2.26%; in [12], -0.87%. The inhibition in [13] is -1.41%; in test [14], 1.58%; in test [15], 0.39%; in [16], 7.94%; in [17], 23.9%; in test [18], 1.45%. Besides, the inhibition in [19] came to 3.55%; in test [20], 0.72%.

`NS(=O)(=O)c1cccc(Nc2cc(-c3ccc(F)cc3)n[nH]2)c1`: the inhibition in [1] was 3.11%; in test [2], 2.57%; in test [3], 7.84%; in [4], -1.7%; in test [5], -3.94%; in test [6], -1.71%. Also, the inhibition in [7] is 17.6%; in [8], 8.44%; in test [9] it was 11.9%; in test [10] it was 10.4%; in test [11], 11.9%; in test [12], 0.71%. Moreover, the inhibition was -0.18% in test [13]; 4.39% in [14]; 4.71% in [15]; 9.87% in test [16]; 9.68% in test [17]; 3.98% in [18]. In addition, the inhibition was 17.5% in test [19] and 5.25% in test [20].
